Among the test systems are DU-145 prostate; K-562 leukemia; MALME-3M melanoma; MDA-MB-231 breast; RXF 393 renal; SF-268 CNS; SF-295 CNS; SF-539 CNS; UACC-257 melanoma; HCT-15 colon; HT29 colon; SNB-75 CNS; SNB-19 CNS; U251 CNS; PC-3 prostate; SK-MEL-5 melanoma; UACC-62 melanoma; LOX IMVI melanoma; SK-MEL-28 melanoma; M14 melanoma.
Holding throughout (experiment): NCI-60 one-dose screen, 48 h (100 = growth as untreated, 0 = no growth, -100 = all killed)
Conditions in all cases: 10 µM unless noted

The values below come from PubChem BioAssay (NCI).

Molecules are shown by their SMILES. Compounds without any hit were thinned out: in the full panel of roughly 83,000, 20% have a hit.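 The endpoint reported here, percent growth, reads 100 for growth as untreated, 0 for no net growth and -100 for all cells dead.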 A number with no mark means an inactive call. The source made the active and inactive calls. Rule for the calls: active = growth percent below 10; inactive = the rest.

With `O=C(c1ccc2ncc(-c3nc(NC4CC4)ncc3F)n2c1)N1CCOCC1`, the growth in the experiment with DU-145 prostate was 11.3%; in the experiment with K-562 leukemia, 73.6%; in the experiment on MALME-3M melanoma, 71.2%; with MDA-MB-231 breast it was 49.8%; in the experiment with RXF 393 renal, -48.7% (active); with SF-268 CNS, 1.39% (active). The growth is 19.6% in the experiment with SF-295 CNS; -0.925% (active) with SF-539 CNS; 46.1% in the experiment with UACC-257 melanoma; 23.8% in the experiment with HCT-15 colon; 26.4% with HT29 colon; -21.6% (active) in the experiment with SNB-75 CNS. Besides, the growth is 45.8% in the experiment with SNB-19 CNS; 28.6% with U251 CNS; 52.6% with PC-3 prostate; -51.8% (active) with SK-MEL-5 melanoma; 16.9% with UACC-62 melanoma; -0.283% (active) in the experiment with LOX IMVI melanoma. For the same compound, the growth with SK-MEL-28 melanoma is 45.4%.
Consider `COc1ccc(S(=O)(=O)c2ccc(C(N)=O)cc2)cc1NC(=O)c1[nH]c(C)c2c1CCCCC2=O`, for which the growth with DU-145 prostate is 82.9%; with K-562 leukemia, 46.5%; with MALME-3M melanoma it was 70.2%; in the experiment on MDA-MB-231 breast, 28.9%; in the experiment on RXF 393 renal it was 68.6%; in the experiment with SF-268 CNS, 74.2%. Further, the growth with SF-295 CNS is 49.9%; in the experiment on SF-539 CNS it was 48.7%; in the experiment with UACC-257 melanoma, 63.2%; in the experiment with HCT-15 colon it was 99.6%; in the experiment on HT29 colon, 32.6%; in the experiment with SNB-75 CNS it was -13.8% (active). Moreover, the growth in the experiment on SNB-19 CNS was 60.2%; with U251 CNS, 38.6%; in the experiment on PC-3 prostate, 68%; in the experiment with SK-MEL-5 melanoma, 48.5%; with LOX IMVI melanoma, 32%; in the experiment on SK-MEL-28 melanoma, 67.5%.
Take `C(=C\c1ccccc1)/CN1CCN(C(c2ccccc2)c2ccccc2)CC1`: the growth in the experiment on DU-145 prostate was 109%; in the experiment on K-562 leukemia, 79.2%; in the experiment with MALME-3M melanoma it was 106%; with MDA-MB-231 breast, 91.5%; in the experiment on RXF 393 renal, 81%; in the experiment on SF-268 CNS, 98.5%. Besides, the growth in the experiment on SF-539 CNS was 90.7%; with UACC-257 melanoma, 92.1%; in the experiment on M14 melanoma it was 99.1%; in the experiment on HCT-15 colon, 80.9%; in the experiment with HT29 colon it was 83.1%; with SNB-75 CNS, 85.4%. In addition, the growth is 96.3% in the experiment on SNB-19 CNS; 77.5% in the experiment with PC-3 prostate; 95.5% in the experiment on SK-MEL-5 melanoma; 96.9% with UACC-62 melanoma; 99.7% in the experiment with LOX IMVI melanoma; 91.9% in the experiment with SK-MEL-28 melanoma.
Take `Brc1ccccc1Nc1ccc2nnc(-c3ccncc3)n2n1`: the growth is 113% in the experiment on DU-145 prostate; 46.9% with K-562 leukemia; 99.7% in the experiment on MALME-3M melanoma; 108% in the experiment with MDA-MB-231 breast; 101% in the experiment with RXF 393 renal; 99.4% in the experiment on SF-268 CNS. In addition, the growth was 104% with SF-539 CNS; 106% with UACC-257 melanoma; 101% with M14 melanoma; 80.6% in the experiment on HCT-15 colon; 109% in the experiment with HT29 colon; 93.9% in the experiment with SNB-75 CNS. In addition, the growth is 100% in the experiment on SNB-19 CNS; 102% with U251 CNS; 102% in the experiment with PC-3 prostate; 104% in the experiment with SK-MEL-5 melanoma; 108% in the experiment on UACC-62 melanoma; 92.5% with LOX IMVI melanoma. For the same compound, the growth in the experiment with SK-MEL-28 melanoma was 99%.
Regarding `Cc1nc(NC(=O)COc2cccc(/C=C3\COc4ccccc4C3=O)c2)sc1C`, the growth was 63.1% with DU-145 prostate; -65.2% (active) in the experiment with K-562 leukemia; -68.1% (active) in the experiment with MALME-3M melanoma; 0.962% (active) with MDA-MB-231 breast; -63.3% (active) in the experiment on SF-268 CNS; 25.3% in the experiment on SF-295 CNS. Besides, the growth with SF-539 CNS was -63.9% (active); with UACC-257 melanoma it was -49% (active); with M14 melanoma, -79.4% (active); in the experiment on HCT-15 colon it was -63.8% (active); in the experiment with HT29 colon, -100% (active); in the experiment with SNB-75 CNS, 54.2%. For the same compound, the growth in the experiment on U251 CNS was -100% (active); in the experiment with SK-MEL-5 melanoma it was -81.8% (active); in the experiment with UACC-62 melanoma it was -18.9% (active); in the experiment with LOX IMVI melanoma, -94.3% (active); with SK-MEL-28 melanoma, -61.2% (active).
On to `COc1ccc(C2OCC(C)(C)CO2)cc1OC`, for which the growth with DU-145 prostate was 107%; in the experiment with K-562 leukemia, 101%; with MALME-3M melanoma it was 107%; in the experiment with MDA-MB-231 breast, 103%; in the experiment on RXF 393 renal it was 88%; with SF-268 CNS it was 101%. The growth is 104% in the experiment with SF-539 CNS; 87.5% in the experiment on UACC-257 melanoma; 113% in the experiment with M14 melanoma; 106% in the experiment on HCT-15 colon; 109% with HT29 colon; 102% with SNB-75 CNS. In addition, the growth in the experiment with SNB-19 CNS is 112%; in the experiment on U251 CNS, 94.8%; in the experiment on PC-3 prostate, 95%; with SK-MEL-5 melanoma it was 96.5%; in the experiment with UACC-62 melanoma, 99.9%; in the experiment with LOX IMVI melanoma it was 95.2%. The growth in the experiment on SK-MEL-28 melanoma is 121%.
As to `CS(=O)(=O)Nc1cccc(C(=O)NCc2ccc(N3CCOCC3)cc2)c1`, the growth is 103% in the experiment with DU-145 prostate; 92.4% in the experiment on K-562 leukemia; 111% with MALME-3M melanoma; 121% in the experiment on MDA-MB-231 breast; 97.9% in the experiment with SF-268 CNS; 103% in the experiment with SF-539 CNS. The growth in the experiment on M14 melanoma is 99.2%; in the experiment on HCT-15 colon it was 104%; with HT29 colon, 95%; with SNB-75 CNS it was 68.2%; in the experiment on SNB-19 CNS it was 108%; in the experiment with U251 CNS, 107%. Further, the growth in the experiment with PC-3 prostate is 104%; in the experiment with SK-MEL-5 melanoma, 98.9%; in the experiment on UACC-62 melanoma it was 113%; with LOX IMVI melanoma, 99.8%; with SK-MEL-28 melanoma, 107%.
Take `CN([N-]C(=O)CC(=O)[N-]N(C)C(=S)c1ccccc1)C(=S)c1ccccc1.[Cu+2]`: the growth with DU-145 prostate was -74.1% (active); in the experiment on K-562 leukemia, -29.7% (active); in the experiment with MALME-3M melanoma it was -90.3% (active); with MDA-MB-231 breast, -89.5% (active); in the experiment on RXF 393 renal it was -91.8% (active); in the experiment with SF-268 CNS, -67.3% (active). For the same compound, the growth is -69.3% (active) with SF-539 CNS; -92.9% (active) in the experiment on UACC-257 melanoma; -58.2% (active) in the experiment with M14 melanoma; 2.52% (active) with HCT-15 colon; -77.8% (active) in the experiment on HT29 colon; -96.8% (active) in the experiment on SNB-75 CNS. Also, the growth in the experiment with SNB-19 CNS was -96.1% (active); in the experiment with U251 CNS, -99% (active); in the experiment with PC-3 prostate, -53% (active); in the experiment with SK-MEL-5 melanoma it was -94.6% (active); with LOX IMVI melanoma, -93.1% (active); in the experiment on SK-MEL-28 melanoma, -94.7% (active).
Consider `COC(=O)[C@@H]1CCCN1C(=O)[C@@H]1CCCN1C(=O)[C@@H](Cc1c[nH]c2ccccc12)NC(=S)Nc1cc(C(F)(F)F)cc(C(F)(F)F)c1`, for which the growth is 80.5% in the experiment on DU-145 prostate; 15.4% with K-562 leukemia; 60.4% with MALME-3M melanoma; 53.2% with MDA-MB-231 breast; 47.5% in the experiment on RXF 393 renal; 58% with SF-268 CNS. Besides, the growth in the experiment on SF-539 CNS was 89.4%; in the experiment on UACC-257 melanoma, 72.3%; with M14 melanoma it was 61.1%; with HCT-15 colon it was 74.6%; in the experiment on SNB-75 CNS, 32.7%; in the experiment on SNB-19 CNS, 69.3%. Moreover, the growth is 43.4% with PC-3 prostate, 58.1% in the experiment with UACC-62 melanoma and 33.7% with SK-MEL-28 melanoma.
